# In doi:10.1101/2024.03.05.583629:
# Biological target: pT7_6His-AlfaTag-HOXD13 (human, UniProt P35453 263-343)
# Test: PADIT-seq
# Details: dsDNA, one strand shown
# Chain of pT7_6His-AlfaTag-HOXD13 (P35453 263-343): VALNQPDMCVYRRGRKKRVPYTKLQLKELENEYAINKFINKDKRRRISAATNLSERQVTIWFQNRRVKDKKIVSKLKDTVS
row,Sequence,binding signal [log2FC]
1,CTCGAGGATATCAAGATCTGGCCTCGGCAGCCTAAAAGGAACCTCTAGCTAGCCGACTCACTATAGGGATAATCGCCCTGAGCAAAGACC,-0.607 ± 0.118
2,CTCGAGGATATCAAGATCTGGCCTCGGCATTTTAGCCGGAACCTCTAGCTAGCCGACTCACTATAGGGATAATCGCCCTGAGCAAAGACC,-0.535 ± 0.111
3,CTCGAGGATATCAAGATCTGGCCTCGGCTTTTTAGCTGGAACCTCTAGCTAGCCGACTCACTATAGGGATAATCGCCCTGAGCAAAGACC,-0.298 ± 0.114
4,CTCGAGGATATCAAGATCTGGCCTCGGCATTTTATGGGGAACCTCTAGCTAGCCGACTCACTATAGGGATAATCGCCCTGAGCAAAGACC,3.25 ± 0.0762
5,CTCGAGGATATCAAGATCTGGCCTCGGCCGCATCCGCGGAACCTCTAGCTAGCCGACTCACTATAGGGATAATCGCCCTGAGCAAAGACC,-0.957 ± 0.122
6,CTCGAGGATATCAAGATCTGGCCTCGGCGTTTTACGTGGAACCTCTAGCTAGCCGACTCACTATAGGGATAATCGCCCTGAGCAAAGACC,2.36 ± 0.0852
7,CTCGAGGATATCAAGATCTGGCCTCGGCTTTTTAAATGGAACCTCTAGCTAGCCGACTCACTATAGGGATAATCGCCCTGAGCAAAGACC,1.81 ± 0.0949
8,CTCGAGGATATCAAGATCTGGCCTCGGCCGCCCAATTGGAACCTCTAGCTAGCCGACTCACTATAGGGATAATCGCCCTGAGCAAAGACC,-0.555 ± 0.114
9,CTCGAGGATATCAAGATCTGGCCTCGGCGCGTATGCGGGAACCTCTAGCTAGCCGACTCACTATAGGGATAATCGCCCTGAGCAAAGACC,-1.09 ± 0.121
10,CTCGAGGATATCAAGATCTGGCCTCGGCCTTTTACTGGGAACCTCTAGCTAGCCGACTCACTATAGGGATAATCGCCCTGAGCAAAGACC,2.53 ± 0.0719
11,CTCGAGGATATCAAGATCTGGCCTCGGCGTTTTATCTGGAACCTCTAGCTAGCCGACTCACTATAGGGATAATCGCCCTGAGCAAAGACC,0.898 ± 0.106
12,CTCGAGGATATCAAGATCTGGCCTCGGCAGGGTAAAAGGAACCTCTAGCTAGCCGACTCACTATAGGGATAATCGCCCTGAGCAAAGACC,-0.13 ± 0.081
13,CTCGAGGATATCAAGATCTGGCCTCGGCATTTTAGGTGGAACCTCTAGCTAGCCGACTCACTATAGGGATAATCGCCCTGAGCAAAGACC,0.159 ± 0.111
14,CTCGAGGATATCAAGATCTGGCCTCGGCCTTTTATGTGGAACCTCTAGCTAGCCGACTCACTATAGGGATAATCGCCCTGAGCAAAGACC,2.69 ± 0.0743
15,CTCGAGGATATCAAGATCTGGCCTCGGCCCCTGGGCGGGAACCTCTAGCTAGCCGACTCACTATAGGGATAATCGCCCTGAGCAAAGACC,-0.981 ± 0.122
16,CTCGAGGATATCAAGATCTGGCCTCGGCCTTTTACCCGGAACCTCTAGCTAGCCGACTCACTATAGGGATAATCGCCCTGAGCAAAGACC,-0.00238 ± 0.0891
17,CTCGAGGATATCAAGATCTGGCCTCGGCGTGATAAAAGGAACCTCTAGCTAGCCGACTCACTATAGGGATAATCGCCCTGAGCAAAGACC,1.99 ± 0.0801
18,CTCGAGGATATCAAGATCTGGCCTCGGCCATGTAAAAGGAACCTCTAGCTAGCCGACTCACTATAGGGATAATCGCCCTGAGCAAAGACC,1.41 ± 0.0975
19,CTCGAGGATATCAAGATCTGGCCTCGGCCCTTGGGCGGGAACCTCTAGCTAGCCGACTCACTATAGGGATAATCGCCCTGAGCAAAGACC,-0.886 ± 0.123
20,CTCGAGGATATCAAGATCTGGCCTCGGCCGCCCAGCCGGAACCTCTAGCTAGCCGACTCACTATAGGGATAATCGCCCTGAGCAAAGACC,-0.832 ± 0.147

row,Sequence,binding signal [log2FC]
1,CTCGAGGATATCAAGATCTGGCCTCGGCAACGTAAAAGGAACCTCTAGCTAGCCGACTCACTATAGGGATAATCGCCCTGAGCAAAGACC,0.751 ± 0.0928
2,CTCGAGGATATCAAGATCTGGCCTCGGCATTTTATAAGGAACCTCTAGCTAGCCGACTCACTATAGGGATAATCGCCCTGAGCAAAGACC,3.26 ± 0.0841
3,CTCGAGGATATCAAGATCTGGCCTCGGCCAGGTAAAAGGAACCTCTAGCTAGCCGACTCACTATAGGGATAATCGCCCTGAGCAAAGACC,0.0831 ± 0.0976
4,CTCGAGGATATCAAGATCTGGCCTCGGCGTTTTAAGCGGAACCTCTAGCTAGCCGACTCACTATAGGGATAATCGCCCTGAGCAAAGACC,0.144 ± 0.109
5,CTCGAGGATATCAAGATCTGGCCTCGGCGTTTTATTTGGAACCTCTAGCTAGCCGACTCACTATAGGGATAATCGCCCTGAGCAAAGACC,2.98 ± 0.0869
6,CTCGAGGATATCAAGATCTGGCCTCGGCGTTTTATATGGAACCTCTAGCTAGCCGACTCACTATAGGGATAATCGCCCTGAGCAAAGACC,3.04 ± 0.0717
7,CTCGAGGATATCAAGATCTGGCCTCGGCCGTGTAAAAGGAACCTCTAGCTAGCCGACTCACTATAGGGATAATCGCCCTGAGCAAAGACC,1.58 ± 0.0857
8,CTCGAGGATATCAAGATCTGGCCTCGGCGACTTAAAAGGAACCTCTAGCTAGCCGACTCACTATAGGGATAATCGCCCTGAGCAAAGACC,0.297 ± 0.0744
9,CTCGAGGATATCAAGATCTGGCCTCGGCTTTTTAAGGGGAACCTCTAGCTAGCCGACTCACTATAGGGATAATCGCCCTGAGCAAAGACC,1.83 ± 0.0924
10,CTCGAGGATATCAAGATCTGGCCTCGGCATTTTATAGGGAACCTCTAGCTAGCCGACTCACTATAGGGATAATCGCCCTGAGCAAAGACC,3.25 ± 0.0782
11,CTCGAGGATATCAAGATCTGGCCTCGGCCACGTAAAAGGAACCTCTAGCTAGCCGACTCACTATAGGGATAATCGCCCTGAGCAAAGACC,1.76 ± 0.0916
12,CTCGAGGATATCAAGATCTGGCCTCGGCATTTTAGTAGGAACCTCTAGCTAGCCGACTCACTATAGGGATAATCGCCCTGAGCAAAGACC,1.68 ± 0.0834
13,CTCGAGGATATCAAGATCTGGCCTCGGCCTTTTAGGTGGAACCTCTAGCTAGCCGACTCACTATAGGGATAATCGCCCTGAGCAAAGACC,0.366 ± 0.0957
14,CTCGAGGATATCAAGATCTGGCCTCGGCAAGCTAAAAGGAACCTCTAGCTAGCCGACTCACTATAGGGATAATCGCCCTGAGCAAAGACC,-0.784 ± 0.107
15,CTCGAGGATATCAAGATCTGGCCTCGGCCTCGTAAAAGGAACCTCTAGCTAGCCGACTCACTATAGGGATAATCGCCCTGAGCAAAGACC,3.09 ± 0.0876
16,CTCGAGGATATCAAGATCTGGCCTCGGCATTTTAAATGGAACCTCTAGCTAGCCGACTCACTATAGGGATAATCGCCCTGAGCAAAGACC,1.82 ± 0.0848
17,CTCGAGGATATCAAGATCTGGCCTCGGCGTTTTAAAAGGAACCTCTAGCTAGCCGACTCACTATAGGGATAATCGCCCTGAGCAAAGACC,2.44 ± 0.0598
18,CTCGAGGATATCAAGATCTGGCCTCGGCATTTTAAAGGGAACCTCTAGCTAGCCGACTCACTATAGGGATAATCGCCCTGAGCAAAGACC,2.62 ± 0.0783
19,CTCGAGGATATCAAGATCTGGCCTCGGCGGGCTAAAAGGAACCTCTAGCTAGCCGACTCACTATAGGGATAATCGCCCTGAGCAAAGACC,-0.851 ± 0.105
